{"source": "the antibiotic and cytotoxicity screens of Wong et al. (2023)", "note": "Among all 39,000 compounds or so, about 3,300 (8.5%) were called active. This excerpt belongs to a sample that is enriched for actives."}
{"tested_on": "HepG2", "test": "cytotoxicity call (relative viability < 0.9)", "conditions": "10 µM"}
{"smiles": "CC(C)NC(=O)N(C)C[C@H]1Oc2ccc(NS(=O)(=O)c3ccc(F)cc3)cc2CC(=O)N([C@@H](C)CO)C[C@@H]1C", "cytotoxicity call": "inactive"}
{"smiles": "C[C@H](CO)N1C[C@H](C)[C@@H](CN(C)C(=O)Nc2ccccc2)Oc2ccc(NC(=O)C3CC3)cc2CC1=O", "cytotoxicity call": "inactive"}
{"smiles": "O=C(O[C@@H]1O[C@H]2COC(=O)c3cc(O)c(O)c(O)c3-c3c(cc(O)c(O)c3O)C(=O)O[C@@H]([C@H]1O)[C@@H]2OC(=O)c1cc(O)c(O)c(O)c1-c1c(C(=O)O)cc(O)c(O)c1O)c1cc(O)c(O)c(O)c1", "cytotoxicity call": "active"}
{"smiles": "COc1cccc(NC(=O)N(C)C[C@@H]2Oc3cc(C#Cc4ccncc4)ccc3S(=O)(=O)N([C@@H](C)CO)C[C@H]2C)c1", "cytotoxicity call": "active"}
{"smiles": "O=C(C[C@@H]1C=C[C@@H](NC(=O)Nc2ccc3c(c2)OCO3)[C@@H](CO)O1)NCCCN1CCOCC1", "cytotoxicity call": "inactive"}
{"smiles": "C[C@@H]1CN([C@H](C)CO)C(=O)Cc2cc(NC(=O)NC3CCCCC3)ccc2O[C@H]1CN(C)Cc1ccc(C(F)(F)F)cc1", "cytotoxicity call": "inactive"}
{"smiles": "CSCC[C@H](NC(=O)[C@H](Cc1c[nH]c2ccccc12)NC(=O)CNC(=O)[C@@H](NC(=O)[C@H](Cc1ccc(OS(=O)(=O)O)cc1)NC(=O)[C@H](CC(=O)O)NC(=O)[C@H](CCC(N)=O)NC(=O)[C@@H]1CCC(=O)N1)[C@@H](C)O)C(=O)N[C@@H](CC(=O)O)C(=O)N[C@@H](Cc1ccccc1)C(N)=O", "cytotoxicity call": "inactive"}
{"smiles": "C[C@@H]1CN([C@@H](C)CO)C(=O)Cc2cc(NC(=O)c3ccncc3)ccc2O[C@H]1CN(C)S(C)(=O)=O", "cytotoxicity call": "inactive"}
{"smiles": "COCC#Cc1ccc2c(c1)O[C@@H](CN(C)C(=O)C1CCCCC1)[C@@H](C)CN([C@H](C)CO)S2(=O)=O", "cytotoxicity call": "inactive"}
{"smiles": "Cc1ccc2sc(N(CCCN(C)C)C(=O)c3ccc(S(=O)(=O)N(C)C4CCCCC4)cc3)nc2c1C", "cytotoxicity call": "active"}
{"smiles": "C[C@@H]1CCCCO[C@H](CN(C)S(=O)(=O)c2ccc(Cl)cc2)[C@H](C)CN([C@@H](C)CO)C(=O)c2cc(NC(=O)Nc3ccc4c(c3)OCO4)ccc2O1", "cytotoxicity call": "active"}
{"smiles": "COCCNC(=O)C[C@H]1CC[C@@H]2[C@H](COC[C@H](O)CN2S(=O)(=O)c2ccccc2C)O1", "cytotoxicity call": "inactive"}
{"smiles": "CC(C)[C@H](NC(=O)[C@H](C)N(C)C)C(=O)N1CC[C@@H]2Oc3ccc(cc3)/C=C\\NC(=O)[C@H](Cc3ccccc3)NC(=O)[C@H]21", "cytotoxicity call": "inactive"}
{"smiles": "C[C@@](Cc1ccccc1)(NC(=O)CN)c1ccccc1", "cytotoxicity call": "inactive"}
{"smiles": "C[C@H](CO)N1C[C@H](C)[C@@H](CN(C)S(=O)(=O)c2ccc(F)cc2)Oc2ccc(NS(=O)(=O)c3cn(C)cn3)cc2C1=O", "cytotoxicity call": "inactive"}
{"smiles": "COc1cccc(NC(=O)N2C[C@H](O)COC[C@@H]3O[C@@H](CC(=O)NCCCN4CCOCC4)CC[C@H]32)c1", "cytotoxicity call": "inactive"}
{"smiles": "Cc1cc(C)n(-c2ccc(=O)n(CC(=O)N3CCN(S(=O)(=O)c4ccc(F)cc4)CC3)n2)n1", "cytotoxicity call": "inactive"}
{"smiles": "C[C@@H]1CN([C@H](C)CO)C(=O)c2cccc(NC(=O)Nc3ccccc3)c2O[C@H]1CN(C)Cc1ccc(Cl)c(Cl)c1", "cytotoxicity call": "inactive"}
{"smiles": "O=C(CS)NCCCCCCNC(=O)[C@@H]1C[C@@H]2C(=O)N3CCC[C@H]3C(=O)N2[C@@H]1c1cccc(OCCO)c1", "cytotoxicity call": "inactive"}
{"smiles": "Cc1cc(C(C)(C)CC(C)(C)C)ccc1OCCOCC[N+](C)(C)Cc1ccccc1.[Cl-]", "cytotoxicity call": "active"}
{"smiles": "C[C@@H]1CCCCO[C@H](CN(C)Cc2ccc3c(c2)OCO3)[C@@H](C)CN([C@@H](C)CO)C(=O)c2cc(NC(=O)Nc3cccc4ccccc34)ccc2O1", "cytotoxicity call": "active"}
{"smiles": "COc1ccc(S(=O)(=O)Nc2ccc3c(c2)C(=O)N([C@H](C)CO)C[C@@H](C)[C@H](CN(C)Cc2ccc(-c4ccccc4)cc2)O3)cc1", "cytotoxicity call": "inactive"}
{"smiles": "C[C@H]1CN([C@@H](C)CO)C(=O)c2cccc(NC(=O)c3ccncc3)c2O[C@@H]1CN(C)Cc1ccc2c(c1)OCO2", "cytotoxicity call": "inactive"}
{"smiles": "C[C@H](CO)N1C[C@H](C)[C@@H](CN(C)Cc2ccccc2F)Oc2cc(C#CC3CC3)ccc2S1(=O)=O", "cytotoxicity call": "inactive"}
{"smiles": "C[C@H](CO)N1C[C@H](C)[C@@H](CN(C)S(=O)(=O)c2ccc(Cl)cc2)Oc2ccc(NC(=O)Nc3ccc(C(F)(F)F)cc3)cc2CC1=O", "cytotoxicity call": "active"}
{"smiles": "CS(=O)(=O)CCNCc1ccc(-c2ccc3ncnc(Nc4ccc(OCc5cccc(F)c5)c(Cl)c4)c3c2)o1", "note": "[listing 1 of 2 here]", "cytotoxicity call": "active"}
{"smiles": "Cc1noc(C)c1NC(=O)N(C)C[C@H]1Oc2ccc(NC(=O)Nc3cccc4ccccc34)cc2CC(=O)N([C@@H](C)CO)C[C@H]1C", "cytotoxicity call": "inactive"}
{"smiles": "O=C1O[C@@H](c2ccccc2)[C@@H](c2ccccc2)N2[C@@H](c3ccccc3OCCO)[C@]3(C(=O)Nc4ccc(C#CC5=CCCCC5)cc43)[C@@H](C(=O)N3CCCCCCC3)[C@H]12", "cytotoxicity call": "active"}
{"smiles": "Cc1ccc(S[C@]2(C(=O)NCc3ccccc3)CC(=O)N(C3CCCCC3)[C@@H]2c2ccc(CO)cc2I)cc1", "cytotoxicity call": "inactive"}
{"smiles": "O=C(NCc1ccccc1)C1=C[C@H](c2ccc(Br)cc2)C[C@H](OCc2ccc(CO)cc2)O1", "cytotoxicity call": "inactive"}
{"smiles": "CNC1C(OC2OC(CO)C(N)C(O)C2O)OC2CC(N)C(OC3C(N)CC(N)C(O)C3O)OC2C1O.O=S(=O)(O)O", "note": "(stereo not given)", "cytotoxicity call": "inactive"}
{"smiles": "COc1ccc(S(=O)(=O)Nc2ccc3c(c2)C(=O)N([C@@H](C)CO)C[C@@H](C)[C@@H](CN(C)C(=O)CCC(F)(F)F)OCCCC[C@@H](C)O3)cc1", "cytotoxicity call": "inactive"}
{"smiles": "CNC(=O)C[C@@H]1CC[C@H]2[C@@H](COC[C@H](O)CN2C(=O)c2ccc3c(c2)OCO3)O1", "cytotoxicity call": "inactive"}
{"smiles": "CCS(=O)(=O)NCc1nccc(N(C)C)n1", "cytotoxicity call": "inactive"}
{"smiles": "O=C(C[C@@H]1CC=CCC[C@@H](Cc2ccc(F)cc2)C(=O)OCCNC1=O)N[C@@H](CO)Cc1ccccc1", "cytotoxicity call": "inactive"}
{"smiles": "CS(=O)(=O)N1CCCn2c(nnc2Cn2cccn2)C1", "cytotoxicity call": "inactive"}
{"smiles": "C[C@H](CO)N1C[C@H](C)[C@@H](CN(C)Cc2ccc(-c3ccccc3)cc2)Oc2ccc(NS(=O)(=O)c3ccc(Cl)cc3)cc2CC1=O", "cytotoxicity call": "inactive"}
{"smiles": "CCS(=O)(=O)Nc1ccc2c(c1)C(=O)N(C)[C@@H]1CC[C@H](CC(=O)N3CCN(C)CC3)O[C@@H]1CO2", "cytotoxicity call": "inactive"}
{"smiles": "Nc1nnc(SCC(=O)N2CCOCC2)[nH]1", "cytotoxicity call": "inactive"}
{"smiles": "C[C@@H]1CCCCO[C@@H](CN(C)C(=O)Nc2ccccc2)[C@@H](C)CN([C@@H](C)CO)C(=O)c2cc(NC(=O)Nc3ccccc3)ccc2O1", "cytotoxicity call": "inactive"}
{"smiles": "C[C@H]1CN([C@@H](C)CO)C(=O)c2cccc(NC(=O)Nc3ccc(C(F)(F)F)cc3)c2O[C@H]1CN(C)C(=O)Nc1ccc(F)cc1", "cytotoxicity call": "active"}
{"smiles": "COc1ccc(NC(=O)Nc2ccc3c(c2)C(=O)N([C@H](C)CO)C[C@H](C)[C@@H](CN(C)S(=O)(=O)c2ccc(F)cc2)OCCCC[C@H](C)O3)cc1", "cytotoxicity call": "inactive"}
{"smiles": "COc1ccc(S(=O)(=O)N(C)C[C@@H]2Oc3ncc(-c4ccccc4)cc3C(=O)N([C@H](C)CO)C[C@@H]2C)cc1", "cytotoxicity call": "inactive"}
{"smiles": "C[C@H]1CN([C@@H](C)CO)C(=O)c2cccc(NS(=O)(=O)c3cn(C)cn3)c2O[C@H]1CN(C)C(=O)Nc1ccc(F)cc1", "cytotoxicity call": "inactive"}
{"smiles": "OC[C@@H](O)[C@@H](O)[C@@H](O)/C=N/Nc1ccccc1", "cytotoxicity call": "inactive"}
{"smiles": "COc1ccc(NC(=O)N(C)C[C@@H]2Oc3ccc(NC(=O)CCCCCC(=O)Nc4ccccc4N)cc3C(=O)N([C@H](C)CO)C[C@H]2C)cc1", "cytotoxicity call": "inactive"}
{"smiles": "CC(C)(O)C1CCC(C)(C2C(O)CC3(C)C4CC(OC5OC(CO)C(O)C(O)C5O)C5C(C)(C)C(OC6OCC(O)C(O)C6O)CCC56CC46CCC23C)O1", "note": "(stereo not given)", "cytotoxicity call": "inactive"}
{"smiles": "C[C@@H]1CCCCO[C@@H](CN(C)C(=O)c2ccccc2)[C@H](C)CN([C@@H](C)CO)C(=O)c2cc(NS(=O)(=O)c3ccc(Cl)cc3)ccc2O1", "cytotoxicity call": "inactive"}
{"smiles": "Cc1ccc(S(=O)(=O)Nc2ccc3c(c2)C(=O)N([C@H](C)CO)C[C@H](C)[C@@H](CN(C)C(=O)Nc2ccc4c(c2)OCO4)OCCCC[C@@H](C)O3)cc1", "cytotoxicity call": "inactive"}
{"smiles": "COc1ccc(S(=O)(=O)Nc2ccc3c(c2)C(=O)N([C@H](C)CO)C[C@@H](C)[C@@H](CN(C)C(=O)CCC(F)(F)F)OCCCC[C@@H](C)O3)cc1", "cytotoxicity call": "inactive"}
{"smiles": "Cc1ccc(S(=O)(=O)Nc2ccc3c(c2)C(=O)N([C@@H](C)CO)C[C@@H](C)[C@@H](CN(C)Cc2ccc(C(F)(F)F)cc2)OCCCC[C@H](C)O3)cc1", "cytotoxicity call": "inactive"}
{"smiles": "C[C@@H]1CN([C@H](C)CO)C(=O)c2cccc(NC(=O)Nc3ccc(C(F)(F)F)cc3)c2O[C@H]1CN(C)Cc1ccc(Cl)c(Cl)c1", "cytotoxicity call": "inactive"}
{"smiles": "C[C@@H]1CCCCO[C@@H](CN(C)Cc2ccc(C(F)(F)F)cc2)[C@@H](C)CN([C@H](C)CO)C(=O)c2cc(NC(=O)CCCN(C)C)ccc2O1", "cytotoxicity call": "inactive"}
{"smiles": "Cc1noc(C)c1S(=O)(=O)Nc1ccc2c(c1)C(=O)N([C@H](C)CO)C[C@@H](C)[C@@H](CN(C)S(=O)(=O)c1c(C)noc1C)O2", "cytotoxicity call": "inactive"}
{"smiles": "Cc1noc(C)c1NC(=O)N(C)C[C@@H]1Oc2c(NC(=O)C3CC3)cccc2C(=O)N([C@H](C)CO)C[C@@H]1C", "cytotoxicity call": "inactive"}
{"smiles": "C[C@@H]1CN([C@@H](C)CO)C(=O)c2cc(NC(=O)CCCCCC(=O)Nc3ccccc3N)ccc2O[C@@H]1CN(C)CC1CCCCC1", "cytotoxicity call": "inactive"}
{"smiles": "Cc1noc(C)c1S(=O)(=O)N(C)C[C@H]1Oc2ccc(NC(=O)C3CCCCC3)cc2CC(=O)N([C@H](C)CO)C[C@H]1C", "cytotoxicity call": "inactive"}
{"smiles": "O=C(C[C@H]1CC[C@@H]2[C@H](COC[C@H](O)CN2C(=O)c2cccnc2)O1)NCC1CC1", "cytotoxicity call": "inactive"}
{"smiles": "C[C@@H]1CN([C@H](C)CO)C(=O)c2cc(NC(=O)Nc3ccccc3)ccc2O[C@@H](C)CCCCO[C@@H]1CN(C)Cc1ccc(C(=O)O)cc1", "cytotoxicity call": "inactive"}
{"smiles": "C[C@@H]1CN([C@@H](C)CO)C(=O)c2cccc(NC(=O)Nc3ccc(C(F)(F)F)cc3)c2O[C@@H]1CN(C)Cc1ccc2c(c1)OCO2", "cytotoxicity call": "active"}
{"smiles": "C[C@@H]1CCCCO[C@H](CN(C)Cc2ccccc2)[C@@H](C)CN([C@@H](C)CO)C(=O)c2cc(NC(=O)c3ccncc3)ccc2O1", "cytotoxicity call": "inactive"}
{"smiles": "Cc1noc(C)c1NC(=O)Nc1ccc2c(c1)C(=O)N([C@@H](C)CO)C[C@H](C)[C@@H](CN(C)C(=O)Cc1ccccc1)OCCCC[C@H](C)O2", "cytotoxicity call": "inactive"}
{"smiles": "COc1ccc(S(=O)(=O)Nc2ccc3c(c2)C(=O)N([C@@H](C)CO)C[C@@H](C)[C@H](CN(C)Cc2ccc(-c4ccccc4)cc2)O3)cc1", "cytotoxicity call": "inactive"}
{"smiles": "C[C@@H]1CCCCO[C@H](CN(C)S(=O)(=O)c2ccccc2)[C@H](C)CN([C@@H](C)CO)C(=O)c2cc(NC(=O)Nc3ccccc3)ccc2O1", "cytotoxicity call": "inactive"}
{"smiles": "CC(C)NC(=O)N(C)C[C@@H]1Oc2ccc(NC(=O)CCCN(C)C)cc2C(=O)N([C@H](C)CO)C[C@@H]1C", "cytotoxicity call": "inactive"}
{"smiles": "C[C@@H]1CN([C@@H](C)CO)C(=O)c2cccc(NC(=O)c3ccncc3)c2O[C@@H]1CN(C)S(=O)(=O)c1ccccc1", "cytotoxicity call": "active"}
{"smiles": "C[C@H](CO)N1C[C@H](C)[C@@H](CN(C)Cc2ccncc2)OCCCC[C@H](C)Oc2ccc(NC(=O)C3CCCCC3)cc2C1=O", "cytotoxicity call": "inactive"}
{"smiles": "CC(C)NC(=O)Nc1ccc2c(c1)C(=O)N([C@@H](C)CO)C[C@@H](C)[C@@H](CN(C)C(=O)Nc1ccc(C(F)(F)F)cc1)OCCCC[C@H](C)O2", "cytotoxicity call": "inactive"}
{"smiles": "CS(=O)(=O)CCNCc1ccc(-c2ccc3ncnc(Nc4ccc(OCc5cccc(F)c5)c(Cl)c4)c3c2)o1", "note": "[listing 2 of 2 here]", "cytotoxicity call": "active"}
{"smiles": "COc1cc(S(=O)(=O)NCCN2CCN(S(=O)(=O)c3cc(OC)c(Cl)cc3OC)CC2)c(OC)cc1Cl", "cytotoxicity call": "inactive"}
